Source: the supplement of paper PMC10849652
The full data set covers some 8,800 targets. This sample favours those with a hit. About 0.5% of all pairs of compound and target were hits.

Key:
Assay in all cases: log2 fold change, soluble protein after heating vs DMSO (PISA); higher = thermal stabilisation; K562 lysate, 10 uM; active = over 0.2 and 3.5 SD of the protein, either way, in both replicates (recomputed)
[1] = compound: CC1=C2C(=CC=C1)N=C(N(C2=O)C3=CC=CC=C3C)CN4C=NC5=C(N=CN=C54)N
Procedure, shortened: (§1)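 To prepare the extract, K562 pellets were dounce-homogenised in PBS pH 7.4 with 1 mM MgCl2, giving crude material at 1 mg/mL protein. This was treated with 10 μM compound for 30 min, then heated in aliquots for 3 min over 48°C-58°C before pooling and addition of NP-40 to 0.5% at 4°C. Centrifugation at 21,000xg for 90 min left soluble protein in the supernatant, which TMTpro 16plex LC-MS/MS quantified with equalised channel sums. Results are log-two fold changes in thermal stability compared with solvent controls, from duplicates.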

[2] = compound: Cc1sc2c(c1C)C(c1ccc(Cl)cc1)=N[C@@H](CC(=O)OC(C)(C)C)c1nnc(C)n1-2
Procedure, shortened: as §1

[3] = compound: c1ccc([C@@H]2C[C@H]2NC2CCNCC2)cc1
Procedure, shortened: as §1

[4] = compound: C1=CC=C(C=C1)[C@H](COC2=CC3=C(C=C2)NC(=O)N3)NC(=O)C4=CC=CN(C4=O)CC5=CC(=C(C=C5)F)F
Procedure, shortened: as §1

[5] = compound: CC1=C(SC2=C1C(=N[C@H](C3=NN=C(N32)C)CC(=O)N)C4=CC=C(C=C4)Cl)C
Procedure, shortened: as §1

Measured: log2 fold change

ELAVL4 (UniProt P26378)
Sequence of UniProt P26378 (P26378 whole entry, looked up): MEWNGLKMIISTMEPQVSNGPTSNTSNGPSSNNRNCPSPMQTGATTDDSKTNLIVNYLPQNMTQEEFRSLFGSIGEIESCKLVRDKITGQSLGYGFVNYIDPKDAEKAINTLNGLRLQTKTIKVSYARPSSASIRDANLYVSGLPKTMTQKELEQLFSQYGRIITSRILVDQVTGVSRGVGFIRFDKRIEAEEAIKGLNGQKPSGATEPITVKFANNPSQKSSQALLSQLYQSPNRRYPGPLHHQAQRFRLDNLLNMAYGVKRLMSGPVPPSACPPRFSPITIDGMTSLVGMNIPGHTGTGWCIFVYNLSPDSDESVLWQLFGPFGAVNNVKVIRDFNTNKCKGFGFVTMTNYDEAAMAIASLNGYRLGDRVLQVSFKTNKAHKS
inactive: [1] 0.018 | [2] -0.079 | [3] 0.095

ERBIN isoform 8 (UniProt Q96RT1)
inactive: [4] -0.012 | [5] 0.02 | [1] -0.04 | [2] 0.037 | [3] -0.048

GBA2 (UniProt Q9HCG7)
inactive: [4] 0.046 | [5] 0.062 | [2] -0.094 | [3] -0.057

GDE1 (UniProt Q9NZC3)
Sequence of UniProt Q9NZC3 (Q9NZC3 whole entry, looked up): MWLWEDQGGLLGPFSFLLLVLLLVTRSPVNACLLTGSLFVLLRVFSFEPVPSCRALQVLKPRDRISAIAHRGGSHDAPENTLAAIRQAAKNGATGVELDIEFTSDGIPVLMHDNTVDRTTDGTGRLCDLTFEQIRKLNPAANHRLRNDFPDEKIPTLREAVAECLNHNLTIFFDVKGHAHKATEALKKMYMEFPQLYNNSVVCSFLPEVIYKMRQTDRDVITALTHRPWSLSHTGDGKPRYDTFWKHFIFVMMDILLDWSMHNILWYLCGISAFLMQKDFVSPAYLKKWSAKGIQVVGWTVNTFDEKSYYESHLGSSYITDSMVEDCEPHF
inactive: [4] -0.085 | [5] -0.076 | [2] -0.067 | [3] 0.394

FXR1 (UniProt P51114)
Sequence of UniProt P51114 (P51114 whole entry, looked up): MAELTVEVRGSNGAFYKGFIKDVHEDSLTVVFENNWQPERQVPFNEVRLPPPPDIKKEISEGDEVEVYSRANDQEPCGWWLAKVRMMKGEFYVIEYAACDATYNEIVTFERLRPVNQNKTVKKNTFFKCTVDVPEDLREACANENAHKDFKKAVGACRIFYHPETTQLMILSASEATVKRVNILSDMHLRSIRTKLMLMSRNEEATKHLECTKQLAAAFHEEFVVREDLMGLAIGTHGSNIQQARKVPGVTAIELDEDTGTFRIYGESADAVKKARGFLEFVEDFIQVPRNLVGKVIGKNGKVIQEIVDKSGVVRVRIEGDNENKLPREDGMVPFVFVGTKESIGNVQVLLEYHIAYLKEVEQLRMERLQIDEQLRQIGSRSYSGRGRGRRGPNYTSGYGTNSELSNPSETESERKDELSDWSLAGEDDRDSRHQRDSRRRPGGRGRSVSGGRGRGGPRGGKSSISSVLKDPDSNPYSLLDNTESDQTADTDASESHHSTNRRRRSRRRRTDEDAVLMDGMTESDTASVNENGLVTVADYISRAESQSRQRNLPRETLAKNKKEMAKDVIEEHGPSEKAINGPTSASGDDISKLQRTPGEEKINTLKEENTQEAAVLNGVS
inactive: [4] -0.028 | [5] -0.016 | [1] -0.009 | [2] 0.04 | [3] 0.027

EPN2 (UniProt I3L356)
inactive: [4] 0.12 | [5] -0.062 | [3] -0.235

EID1 (UniProt Q9Y6B2)
inactive: [2] 0.024 | [3] -0.022

FAT1 (UniProt Q14517)
inactive: [3] -0.092

FBXO45 (UniProt P0C2W1)
Sequence of UniProt P0C2W1 (P0C2W1 whole entry, looked up): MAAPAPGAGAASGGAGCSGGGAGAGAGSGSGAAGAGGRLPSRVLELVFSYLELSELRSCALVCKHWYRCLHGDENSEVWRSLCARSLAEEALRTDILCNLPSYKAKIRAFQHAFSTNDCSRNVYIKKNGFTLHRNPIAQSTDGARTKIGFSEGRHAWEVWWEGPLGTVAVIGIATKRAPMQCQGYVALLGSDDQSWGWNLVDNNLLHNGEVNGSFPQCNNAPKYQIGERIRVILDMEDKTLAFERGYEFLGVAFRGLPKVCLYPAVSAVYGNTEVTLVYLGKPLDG
inactive: [4] -0.079 | [5] -0.177 | [1] -0.004 | [3] 0.053

FAT2 (UniProt Q9NYQ8)
inactive: [4] -0.009 | [5] 0.092 | [1] 0.104 | [3] -0.161

EPS8L2 (UniProt Q9H6S3)
Sequence of UniProt Q9H6S3 (Q9H6S3 whole entry, looked up): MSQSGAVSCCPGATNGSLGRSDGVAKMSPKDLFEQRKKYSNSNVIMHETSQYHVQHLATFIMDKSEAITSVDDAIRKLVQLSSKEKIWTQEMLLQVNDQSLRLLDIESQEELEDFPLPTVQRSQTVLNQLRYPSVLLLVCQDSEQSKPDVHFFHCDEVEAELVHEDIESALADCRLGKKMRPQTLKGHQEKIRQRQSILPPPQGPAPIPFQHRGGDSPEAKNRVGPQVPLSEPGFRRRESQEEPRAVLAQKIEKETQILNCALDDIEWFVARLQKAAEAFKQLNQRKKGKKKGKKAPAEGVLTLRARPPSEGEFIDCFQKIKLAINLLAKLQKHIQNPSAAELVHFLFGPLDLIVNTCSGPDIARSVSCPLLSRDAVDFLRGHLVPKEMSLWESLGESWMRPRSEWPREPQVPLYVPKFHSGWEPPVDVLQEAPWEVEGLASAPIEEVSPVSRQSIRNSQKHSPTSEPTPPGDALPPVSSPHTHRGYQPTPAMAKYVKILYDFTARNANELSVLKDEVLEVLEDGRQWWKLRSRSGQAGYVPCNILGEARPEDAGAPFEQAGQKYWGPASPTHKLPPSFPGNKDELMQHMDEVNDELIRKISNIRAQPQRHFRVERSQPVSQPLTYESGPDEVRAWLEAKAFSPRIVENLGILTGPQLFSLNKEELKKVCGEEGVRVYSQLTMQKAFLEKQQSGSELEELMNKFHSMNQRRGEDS
inactive: [4] 0.124 | [5] -0.09 | [2] 0.008 | [3] 0.037

DTYMK (UniProt P23919)
Sequence of UniProt P23919 (P23919 whole entry, looked up): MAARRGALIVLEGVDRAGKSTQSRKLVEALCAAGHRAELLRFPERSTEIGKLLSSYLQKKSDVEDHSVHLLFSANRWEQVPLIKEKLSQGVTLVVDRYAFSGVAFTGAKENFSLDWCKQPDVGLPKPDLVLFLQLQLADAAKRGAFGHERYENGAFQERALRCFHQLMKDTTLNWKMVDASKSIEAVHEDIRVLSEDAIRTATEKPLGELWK
inactive: [4] -0.041 | [5] 0.014 | [1] -0.029 | [2] -0.096 | [3] 0.098

FAM76B (UniProt Q5HYJ3)
Sequence of UniProt Q5HYJ3 (Q5HYJ3 whole entry, looked up): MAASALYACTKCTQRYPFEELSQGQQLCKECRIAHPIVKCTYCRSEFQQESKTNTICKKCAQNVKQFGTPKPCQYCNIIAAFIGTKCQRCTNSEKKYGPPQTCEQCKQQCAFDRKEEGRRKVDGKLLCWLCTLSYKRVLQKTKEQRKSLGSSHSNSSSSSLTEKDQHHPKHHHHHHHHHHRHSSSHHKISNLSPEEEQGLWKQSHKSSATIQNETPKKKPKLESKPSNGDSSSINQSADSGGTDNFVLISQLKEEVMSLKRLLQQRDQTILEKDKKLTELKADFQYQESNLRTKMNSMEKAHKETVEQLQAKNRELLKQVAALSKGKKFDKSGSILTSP
inactive: [1] 0.066 | [2] 0.038 | [3] -0.099

FMNL2 isoform 3 (UniProt Q96PY5)
inactive: [2] 0.089

DST isoform 3 (UniProt Q03001)
inactive: [4] -0.039 | [5] -0.033 | [3] 0.586

FAM111A (UniProt Q96PZ2)
inactive: [1] -0.008 | [2] -0.097

EIF2AK3 (UniProt Q9NZJ5)
inactive: [2] 0.025 | [3] 0.041

FAM204A (UniProt Q9H8W3)
inactive: [1] -0.102 | [3] -0.035

GAA (UniProt P10253)
inactive: [4] -0.001 | [5] -0.077 | [1] -0.157 | [3] -0.024

FOXL2 (UniProt P58012)
Sequence of UniProt P58012 (P58012 whole entry, looked up): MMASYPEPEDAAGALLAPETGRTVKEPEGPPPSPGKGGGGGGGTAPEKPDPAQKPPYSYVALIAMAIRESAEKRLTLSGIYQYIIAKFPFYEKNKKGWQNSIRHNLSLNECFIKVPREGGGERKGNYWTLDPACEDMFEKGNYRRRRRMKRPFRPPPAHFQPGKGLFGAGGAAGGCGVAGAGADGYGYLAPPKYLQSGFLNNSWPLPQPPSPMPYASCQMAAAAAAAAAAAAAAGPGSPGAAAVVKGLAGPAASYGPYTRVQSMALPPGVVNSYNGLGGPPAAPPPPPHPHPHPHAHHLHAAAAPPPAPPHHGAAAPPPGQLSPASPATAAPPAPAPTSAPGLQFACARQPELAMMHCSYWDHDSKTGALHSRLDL
inactive: [4] 0.135 | [5] 0.129 | [2] 0.166

EVI5L isoform 2 (UniProt Q96CN4)
inactive: [3] 0.036

GATAD2A isoform 3 (UniProt Q86YP4)
inactive: [4] -0.01 | [5] -0.006 | [1] 0.032 | [2] -0.015 | [3] 0.036

EHHADH (UniProt Q08426)
Sequence of UniProt Q08426 (Q08426 whole entry, looked up): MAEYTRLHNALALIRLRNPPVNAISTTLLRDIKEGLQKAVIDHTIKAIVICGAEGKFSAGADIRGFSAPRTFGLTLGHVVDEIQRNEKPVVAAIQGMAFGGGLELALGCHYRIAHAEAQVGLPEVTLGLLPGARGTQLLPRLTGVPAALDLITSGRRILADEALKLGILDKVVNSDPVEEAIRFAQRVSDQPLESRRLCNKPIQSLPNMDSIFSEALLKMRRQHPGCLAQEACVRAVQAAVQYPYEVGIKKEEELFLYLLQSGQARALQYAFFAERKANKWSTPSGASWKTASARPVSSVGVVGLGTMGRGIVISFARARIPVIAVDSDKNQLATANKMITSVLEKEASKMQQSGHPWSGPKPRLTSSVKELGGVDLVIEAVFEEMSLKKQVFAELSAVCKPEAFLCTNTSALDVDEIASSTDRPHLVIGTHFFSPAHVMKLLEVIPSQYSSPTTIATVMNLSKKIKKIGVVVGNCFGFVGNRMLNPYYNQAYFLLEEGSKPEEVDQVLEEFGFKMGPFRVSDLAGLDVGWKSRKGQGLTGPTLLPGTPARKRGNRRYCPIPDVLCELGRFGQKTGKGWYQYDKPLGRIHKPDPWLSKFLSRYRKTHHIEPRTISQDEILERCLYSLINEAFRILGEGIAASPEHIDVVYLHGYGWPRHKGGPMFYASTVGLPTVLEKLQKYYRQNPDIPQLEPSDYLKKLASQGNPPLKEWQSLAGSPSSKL
inactive: [4] 0.035 | [5] -0.143 | [2] -0.086 | [3] 0.031

DYRK1A isoform 2 (UniProt Q13627)
inactive: [4] -0.001 | [5] -0.028 | [3] -0.339

ELAVL1 isoform 2 (UniProt Q15717)
Sequence of UniProt Q15717 (Q15717 whole entry, looked up): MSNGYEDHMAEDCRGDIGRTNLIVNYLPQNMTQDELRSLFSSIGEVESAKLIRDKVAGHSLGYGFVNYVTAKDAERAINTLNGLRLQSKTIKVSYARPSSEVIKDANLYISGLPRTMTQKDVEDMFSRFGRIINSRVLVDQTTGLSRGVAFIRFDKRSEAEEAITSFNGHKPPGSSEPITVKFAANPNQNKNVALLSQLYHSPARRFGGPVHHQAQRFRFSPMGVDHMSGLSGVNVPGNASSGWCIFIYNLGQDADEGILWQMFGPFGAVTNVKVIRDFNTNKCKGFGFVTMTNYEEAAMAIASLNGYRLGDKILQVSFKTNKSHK
inactive: [4] -0.038 | [5] 0 | [1] -0.017 | [2] 0.066 | [3] 0.052

GART (UniProt C9JZG2)
inactive: [4] -0.131 | [5] 0.086 | [3] -0.366

DYRK1A (UniProt Q13627)
inactive: [4] -0.019 | [5] 0.003 | [1] -0.014 | [2] 0.019 | [3] 0.031

FTSJ1 isoform 2 (UniProt Q9UET6)
inactive: [1] -0.089 | [3] -0.234

GC isoform 3 (UniProt P02774)
Sequence of UniProt P02774 (P02774 whole entry, looked up): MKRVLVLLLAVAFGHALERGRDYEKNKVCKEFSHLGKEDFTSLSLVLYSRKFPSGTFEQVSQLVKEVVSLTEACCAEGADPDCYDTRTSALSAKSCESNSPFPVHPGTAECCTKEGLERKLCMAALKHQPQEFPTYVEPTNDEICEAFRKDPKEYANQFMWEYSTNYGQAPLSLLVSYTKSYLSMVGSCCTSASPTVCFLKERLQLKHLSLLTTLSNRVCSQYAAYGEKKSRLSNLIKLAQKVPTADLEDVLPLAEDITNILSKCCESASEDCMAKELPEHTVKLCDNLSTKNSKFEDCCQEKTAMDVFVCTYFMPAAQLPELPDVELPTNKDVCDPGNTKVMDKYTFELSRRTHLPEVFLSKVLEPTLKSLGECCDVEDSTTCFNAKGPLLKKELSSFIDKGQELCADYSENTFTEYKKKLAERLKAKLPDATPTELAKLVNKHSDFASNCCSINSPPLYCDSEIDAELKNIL
inactive: [1] 0.007 | [2] -0.138 | [3] 0.107

EPB41 isoform 4 (UniProt P11171)
inactive: [3] 0.106
